According to the supplement of paper PMC10849652:
The full data set covers some 7,900 targets. This sample favours those with a hit. About 0.6% of all pairs of compound and target were hits.

What was measured:
Experiment in all cases: log2 fold change, soluble protein after heating vs DMSO (PISA); higher = thermal stabilisation; K562 cells, 10 uM, 30 min; active = over 0.2 and 3.5 SD of the protein, either way, in both replicates (recomputed)
[1] = compound: CS(=O)(=O)c1ccc(-c2cnc(N)c(C(=O)Nc3ccccc3)n2)cc1
In short: (§1)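 Soluble protein was defined as the supernatant after 21,000xg for 90 min. It came from K562 cells at 2×10^6 cells/mL given 10 μM compound for 30 min, heated in aliquots for 3 min across 48°C-58°C, pooled, and extracted in PBS with 0.5% NP-40 at 4°C, and was quantified by TMTpro 16plex LC-MS/MS with equalised channel sums. Thermal stability against control samples, from duplicates, is reported as log2 fold change.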

crizotinib = compound: C[C@@H](Oc1cc(-c2cnn(C3CCNCC3)c2)cnc1N)c1c(Cl)ccc(F)c1Cl [crizotinib]
In short: as §1

[2] = compound: C[C@@H]1COCCN1C2=NC(=NC(=C2)C3(CC3)S(=O)(=O)C)C4=C5C=CNC5=CC=C4
In short: as §1

[3] = compound: C[C@H](C1=CC=C(C=C1)C(=O)NC2=C3C=CNC3=NC=C2)N
In short: as §1

duvelisib = compound: C[C@H](Nc1ncnc2nc[nH]c12)c1cc2cccc(Cl)c2c(=O)n1-c1ccccc1 [duvelisib]
In short: as §1

gandotinib = compound: Cc1cc(Nc2cc(CN3CCOCC3)c3nc(C)c(Cc4ccc(Cl)cc4F)n3n2)n[nH]1 [gandotinib]
In short: as §1

tozasertib = compound: Cc1cc(Nc2cc(N3CCN(C)CC3)nc(Sc3ccc(NC(=O)C4CC4)cc3)n2)n[nH]1 [tozasertib]
In short: as §1

[4] = compound: Cc1cc(SCc2sc(-c3ccc(C(F)(F)F)cc3)nc2C)ccc1OCC(=O)O
In short: as §1

doramapimod = compound: Cc1ccc(-n2nc(C(C)(C)C)cc2NC(=O)Nc2ccc(OCCN3CCOCC3)c3ccccc23)cc1 [doramapimod]
In short: as §1

ispinesib = compound: Cc1ccc(C(=O)N(CCCN)[C@@H](c2nc3cc(Cl)ccc3c(=O)n2Cc2ccccc2)C(C)C)cc1 [ispinesib]
In short: as §1

bafetinib = compound: Cc1ccc(NC(=O)c2ccc(CN3CC[C@H](N(C)C)C3)c(C(F)(F)F)c2)cc1Nc1nccc(-c2cncnc2)n1 [bafetinib]
In short: as §1

[5] = compound: Cc1cccc(CC(=O)N2CCc3c2ccc(-c2cn(C)c4ncnc(N)c24)c3F)n1
In short: as §1

nilotinib = compound: Cc1cn(-c2cc(NC(=O)c3ccc(C)c(Nc4nccc(-c5cccnc5)n4)c3)cc(C(F)(F)F)c2)cn1 [nilotinib]
In short: as §1

[6] = compound: Cc1nc(Nc2n[nH]c3c2CN(C(=O)N[C@H](CN(C)C)c2ccccc2)C3(C)C)c2sccc2n1
In short: as §1

dasatinib = compound: Cc1nc(Nc2ncc(C(=O)Nc3c(C)cccc3Cl)s2)cc(N2CCN(CCO)CC2)n1 [dasatinib]
In short: as §1

[7] = compound: Cc1ncc(-c2ccnc(Nc3ccc(S(C)(=O)=O)cc3)n2)n1C(C)C
In short: as §1

[8] = compound: Cn1cc(-c2ccc3c(c2)CCN3C(=O)Cc2cccc(C(F)(F)F)c2)c2c(N)ncnc21
In short: as §1

[9] = compound: Cn1cc(-c2ccc3nnc(C(F)(F)c4ccc5ncccc5c4)n3n2)cn1
In short: as §1

tipifarnib = compound: Cn1cncc1[C@@](N)(c1ccc(Cl)cc1)c1ccc2c(c1)c(-c1cccc(Cl)c1)cc(=O)n2C [tipifarnib]
In short: as §1

mubritinib = compound: FC(F)(F)c1ccc(/C=C/c2nc(COc3ccc(CCCCn4ccnn4)cc3)co2)cc1 [mubritinib]
In short: as §1

Measured: log2 fold change

PSMD1 (UniProt Q99460)
Chain of UniProt Q99460 (Q99460 whole entry, looked up): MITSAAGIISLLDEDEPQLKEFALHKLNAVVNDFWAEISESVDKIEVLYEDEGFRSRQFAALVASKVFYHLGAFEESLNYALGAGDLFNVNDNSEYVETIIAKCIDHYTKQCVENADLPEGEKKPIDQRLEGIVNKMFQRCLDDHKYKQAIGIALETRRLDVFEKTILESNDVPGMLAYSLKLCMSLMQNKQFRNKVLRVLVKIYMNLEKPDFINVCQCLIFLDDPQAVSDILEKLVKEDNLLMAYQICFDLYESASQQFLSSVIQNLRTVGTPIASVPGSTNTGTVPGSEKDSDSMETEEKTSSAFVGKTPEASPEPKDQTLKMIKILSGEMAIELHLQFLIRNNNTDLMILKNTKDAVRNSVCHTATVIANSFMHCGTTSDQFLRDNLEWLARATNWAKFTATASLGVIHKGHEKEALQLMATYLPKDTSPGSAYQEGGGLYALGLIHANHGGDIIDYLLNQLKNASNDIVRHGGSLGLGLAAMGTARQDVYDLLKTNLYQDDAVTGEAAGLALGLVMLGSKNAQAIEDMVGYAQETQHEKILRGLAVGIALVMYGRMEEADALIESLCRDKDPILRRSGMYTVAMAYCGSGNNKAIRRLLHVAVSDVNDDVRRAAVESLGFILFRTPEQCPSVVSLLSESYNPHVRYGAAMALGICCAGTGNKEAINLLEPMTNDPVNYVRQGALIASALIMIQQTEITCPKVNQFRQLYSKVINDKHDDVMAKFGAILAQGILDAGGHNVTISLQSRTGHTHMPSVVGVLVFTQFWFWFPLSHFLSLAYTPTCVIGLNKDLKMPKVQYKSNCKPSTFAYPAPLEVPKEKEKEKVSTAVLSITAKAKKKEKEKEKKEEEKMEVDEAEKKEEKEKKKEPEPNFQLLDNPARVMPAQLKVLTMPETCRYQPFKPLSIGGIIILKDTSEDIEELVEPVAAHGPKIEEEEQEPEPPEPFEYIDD
inactive: [1] -0.009 | crizotinib -0.002 | [2] -0.075 | [3] 0.047 | duvelisib -0.081 | gandotinib 0 | tozasertib 0.054 | [4] 0.017 | doramapimod 0.036 | ispinesib 0.048 | bafetinib 0.16 | [5] 0.037 | nilotinib 0.006 | [6] 0.041 | dasatinib 0.065 | [7] -0.017 | [8] -0.102 | [9] 0.019 | tipifarnib 0.068 | mubritinib -0.019

PDE2A (UniProt O00408)
inactive: [1] -0.064 | crizotinib 0.004 | [2] 0.223 | [3] -0.108 | duvelisib 0.034 | gandotinib 0.117 | tozasertib -0.105 | [4] 0.045 | doramapimod -0.026 | ispinesib -0.067 | bafetinib 0.021 | [5] -0.02 | nilotinib 0.023 | [6] 0.016 | dasatinib -0.103 | [7] -0.012 | [8] 0.063 | [9] -0.03 | tipifarnib -0.031 | mubritinib -0.051

PRMT7 (UniProt Q9NVM4)
Chain of UniProt Q9NVM4 (Q9NVM4 whole entry, looked up): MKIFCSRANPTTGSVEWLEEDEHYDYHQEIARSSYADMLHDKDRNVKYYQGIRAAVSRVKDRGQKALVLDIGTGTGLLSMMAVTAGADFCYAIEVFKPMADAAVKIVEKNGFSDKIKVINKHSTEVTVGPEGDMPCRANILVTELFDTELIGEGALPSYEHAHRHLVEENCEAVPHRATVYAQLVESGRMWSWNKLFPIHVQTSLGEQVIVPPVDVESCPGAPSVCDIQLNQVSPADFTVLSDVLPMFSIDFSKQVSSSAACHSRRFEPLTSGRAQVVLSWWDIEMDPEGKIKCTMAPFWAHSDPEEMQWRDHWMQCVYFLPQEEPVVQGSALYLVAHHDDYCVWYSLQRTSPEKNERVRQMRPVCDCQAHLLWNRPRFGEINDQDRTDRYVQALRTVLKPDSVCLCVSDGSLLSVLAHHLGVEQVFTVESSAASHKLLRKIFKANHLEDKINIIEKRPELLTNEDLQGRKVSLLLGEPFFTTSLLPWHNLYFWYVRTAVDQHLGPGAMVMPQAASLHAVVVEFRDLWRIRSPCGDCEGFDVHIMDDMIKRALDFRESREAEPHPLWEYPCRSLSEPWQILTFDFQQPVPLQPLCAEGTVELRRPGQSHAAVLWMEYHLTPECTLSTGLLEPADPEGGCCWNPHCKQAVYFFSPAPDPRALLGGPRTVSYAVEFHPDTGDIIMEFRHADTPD
inactive: [1] 0.063 | crizotinib -0.142 | [2] 0.075 | [3] 0.083 | duvelisib 0.037 | gandotinib 0.067 | tozasertib 0.01 | [4] 0.12 | doramapimod 0.038 | ispinesib 0.065 | bafetinib -0.114 | [5] -0.086 | nilotinib -0.002 | [6] -0.047 | dasatinib -0.213 | [7] -0.01 | [8] -0.038 | [9] 0.124 | tipifarnib -0.116 | mubritinib 0.092

PSMB6 (UniProt P28072)
Chain of UniProt P28072 (P28072 whole entry, looked up): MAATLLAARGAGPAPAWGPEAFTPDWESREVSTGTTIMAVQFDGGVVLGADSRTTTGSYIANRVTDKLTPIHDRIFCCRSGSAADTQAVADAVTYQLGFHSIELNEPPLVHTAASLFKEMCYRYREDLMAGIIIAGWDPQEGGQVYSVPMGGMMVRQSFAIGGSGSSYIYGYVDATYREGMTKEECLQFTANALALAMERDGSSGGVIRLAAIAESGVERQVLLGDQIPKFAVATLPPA
active: gandotinib 0.444
inactive: [1] 0.01 | crizotinib 0.096 | [2] 0.003 | [3] 0.059 | duvelisib -0.049 | tozasertib 0.011 | [4] -0.029 | doramapimod 0.049 | ispinesib -0.037 | bafetinib 0.06 | [5] -0.053 | nilotinib 0.028 | [6] 0.049 | dasatinib 0.098 | [7] -0.011 | [8] -0.068 | [9] -0.027 | tipifarnib 0.125 | mubritinib -0.014

PIK3CD (UniProt O00329)
Chain of UniProt O00329 (O00329 whole entry, looked up): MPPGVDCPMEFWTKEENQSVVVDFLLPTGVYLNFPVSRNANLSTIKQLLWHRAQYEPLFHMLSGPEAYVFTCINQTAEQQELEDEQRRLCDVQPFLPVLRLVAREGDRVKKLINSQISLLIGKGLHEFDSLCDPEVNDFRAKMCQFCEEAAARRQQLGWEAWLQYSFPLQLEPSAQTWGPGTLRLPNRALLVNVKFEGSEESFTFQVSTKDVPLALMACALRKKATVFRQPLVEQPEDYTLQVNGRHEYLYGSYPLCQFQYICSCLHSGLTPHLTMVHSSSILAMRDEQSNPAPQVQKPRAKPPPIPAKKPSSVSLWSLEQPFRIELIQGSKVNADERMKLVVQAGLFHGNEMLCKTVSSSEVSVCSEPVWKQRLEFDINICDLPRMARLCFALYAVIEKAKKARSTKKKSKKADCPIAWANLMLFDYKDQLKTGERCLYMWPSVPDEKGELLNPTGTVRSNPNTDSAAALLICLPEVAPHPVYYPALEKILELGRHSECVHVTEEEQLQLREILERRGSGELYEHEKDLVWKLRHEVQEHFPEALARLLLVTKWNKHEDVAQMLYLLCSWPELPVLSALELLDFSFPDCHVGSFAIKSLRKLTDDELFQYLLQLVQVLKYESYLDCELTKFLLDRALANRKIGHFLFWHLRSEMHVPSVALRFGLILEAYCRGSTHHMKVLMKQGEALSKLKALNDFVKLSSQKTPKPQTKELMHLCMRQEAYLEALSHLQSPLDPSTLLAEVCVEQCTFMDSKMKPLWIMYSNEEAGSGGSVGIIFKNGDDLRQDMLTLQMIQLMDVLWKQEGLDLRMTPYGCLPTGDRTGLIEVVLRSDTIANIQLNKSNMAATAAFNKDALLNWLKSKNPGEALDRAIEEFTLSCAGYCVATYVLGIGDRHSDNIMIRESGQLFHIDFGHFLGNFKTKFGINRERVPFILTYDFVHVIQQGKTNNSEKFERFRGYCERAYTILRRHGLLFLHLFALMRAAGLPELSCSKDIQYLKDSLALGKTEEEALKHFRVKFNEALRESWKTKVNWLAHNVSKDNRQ
inactive: [1] -0.019 | crizotinib 0.009 | [2] 0.034 | [3] 0.14 | duvelisib 0.233 | tozasertib 0.049 | [4] -0.11 | doramapimod 0.042 | ispinesib -0.029 | bafetinib 0.033 | [8] -0.228 | [9] 0.074 | tipifarnib 0.031

PDS5A (UniProt Q29RF7)
inactive: [1] 0.03 | crizotinib -0.383 | [2] 0.063 | [3] 0.043 | duvelisib 0.053 | gandotinib -0.099 | tozasertib 0.117 | [4] 0.182 | doramapimod -0.057 | ispinesib -0.127 | bafetinib -0.055 | [5] 0.008 | nilotinib -0.397 | [6] -0.164 | dasatinib -0.3 | [7] 0.001 | [8] 0.08 | [9] 0.123 | tipifarnib -0.231 | mubritinib 0.157

PSMA3 (UniProt P25788)
inactive: [1] 0.011 | crizotinib 0.052 | [2] -0.012 | [3] -0.117 | duvelisib -0.074 | gandotinib 0.054 | tozasertib 0.046 | [4] 0.007 | doramapimod 0.018 | ispinesib -0.002 | bafetinib 0.06 | [5] 0.003 | nilotinib 0.041 | [6] 0.041 | dasatinib 0.029 | [7] 0.008 | [8] -0.003 | [9] -0.005 | tipifarnib 0.006 | mubritinib -0.016

PSMB9 (UniProt P28065)
Chain of UniProt P28065 (P28065 whole entry, looked up): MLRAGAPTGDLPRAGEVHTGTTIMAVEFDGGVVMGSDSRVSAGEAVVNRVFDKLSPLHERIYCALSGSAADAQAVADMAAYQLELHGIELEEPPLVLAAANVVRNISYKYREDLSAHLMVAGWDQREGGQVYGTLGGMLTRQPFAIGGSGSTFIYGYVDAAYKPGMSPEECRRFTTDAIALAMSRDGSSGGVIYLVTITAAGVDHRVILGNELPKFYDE
inactive: [1] 0.259 | crizotinib 0 | [2] 0.075 | [3] 0.066 | gandotinib 0.126 | doramapimod 0.084 | bafetinib -0.22 | [5] -0.122 | [8] 0.054 | tipifarnib 0.03

PSMC6 (UniProt P62333)
Chain of UniProt P62333 (P62333 whole entry, looked up): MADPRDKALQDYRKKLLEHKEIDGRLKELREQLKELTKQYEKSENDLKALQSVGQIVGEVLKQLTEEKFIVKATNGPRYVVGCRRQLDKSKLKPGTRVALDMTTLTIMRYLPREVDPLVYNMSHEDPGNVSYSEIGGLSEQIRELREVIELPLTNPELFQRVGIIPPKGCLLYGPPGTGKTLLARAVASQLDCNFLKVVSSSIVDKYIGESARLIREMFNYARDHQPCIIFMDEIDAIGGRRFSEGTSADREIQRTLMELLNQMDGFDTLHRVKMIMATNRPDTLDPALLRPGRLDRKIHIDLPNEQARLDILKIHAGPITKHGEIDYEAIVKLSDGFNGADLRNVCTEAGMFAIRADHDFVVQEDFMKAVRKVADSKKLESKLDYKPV
inactive: [1] 0.032 | crizotinib 0.022 | [2] -0.047 | [3] 0.116 | duvelisib -0.033 | gandotinib 0.054 | tozasertib 0.031 | [4] -0.002 | doramapimod 0.021 | ispinesib 0.007 | bafetinib 0.069 | [5] 0.008 | nilotinib -0.029 | [6] 0.069 | dasatinib 0.039 | [7] -0.02 | [8] -0.068 | [9] 0.002 | tipifarnib 0.104 | mubritinib -0.048

PKN2 (UniProt Q16513)
Chain of UniProt Q16513 (Q16513 whole entry, looked up): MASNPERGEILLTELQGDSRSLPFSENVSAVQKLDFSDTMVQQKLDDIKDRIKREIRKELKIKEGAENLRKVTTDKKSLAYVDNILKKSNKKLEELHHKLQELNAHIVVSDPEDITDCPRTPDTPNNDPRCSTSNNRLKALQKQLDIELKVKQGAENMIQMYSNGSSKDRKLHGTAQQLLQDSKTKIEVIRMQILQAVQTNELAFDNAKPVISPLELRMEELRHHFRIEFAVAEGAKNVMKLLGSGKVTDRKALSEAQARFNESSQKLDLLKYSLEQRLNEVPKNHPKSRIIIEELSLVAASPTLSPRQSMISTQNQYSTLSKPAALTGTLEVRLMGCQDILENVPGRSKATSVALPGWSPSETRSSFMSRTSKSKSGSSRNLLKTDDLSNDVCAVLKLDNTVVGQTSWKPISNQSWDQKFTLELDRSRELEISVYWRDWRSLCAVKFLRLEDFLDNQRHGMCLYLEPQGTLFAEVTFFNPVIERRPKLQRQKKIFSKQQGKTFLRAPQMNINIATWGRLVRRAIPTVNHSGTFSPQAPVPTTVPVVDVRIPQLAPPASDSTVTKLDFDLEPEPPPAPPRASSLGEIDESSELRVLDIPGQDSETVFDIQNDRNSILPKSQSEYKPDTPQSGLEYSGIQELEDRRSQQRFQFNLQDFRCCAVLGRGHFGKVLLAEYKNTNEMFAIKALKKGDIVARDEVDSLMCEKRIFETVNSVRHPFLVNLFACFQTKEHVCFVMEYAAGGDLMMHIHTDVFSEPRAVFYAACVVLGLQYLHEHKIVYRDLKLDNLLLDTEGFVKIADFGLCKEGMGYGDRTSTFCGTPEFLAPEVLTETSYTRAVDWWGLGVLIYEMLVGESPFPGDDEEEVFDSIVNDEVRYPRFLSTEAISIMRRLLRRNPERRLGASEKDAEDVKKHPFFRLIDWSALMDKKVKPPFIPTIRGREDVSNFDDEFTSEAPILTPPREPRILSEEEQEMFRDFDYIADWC
inactive: [1] 0.025 | crizotinib -0.191 | [2] 0.067 | [3] -0.057 | duvelisib 0.027 | gandotinib -0.058 | [4] 0.133 | doramapimod 0.035 | ispinesib -0.028 | bafetinib 0.068 | [5] 0.062 | nilotinib 0.125 | [6] -0.219 | dasatinib -0.138 | [7] 0.051 | [8] 0.016 | [9] 0.01 | tipifarnib -0.059 | mubritinib 0.048

PARP16 isoform 3 (UniProt Q8N5Y8)
Chain of UniProt Q8N5Y8 (Q8N5Y8 whole entry, looked up): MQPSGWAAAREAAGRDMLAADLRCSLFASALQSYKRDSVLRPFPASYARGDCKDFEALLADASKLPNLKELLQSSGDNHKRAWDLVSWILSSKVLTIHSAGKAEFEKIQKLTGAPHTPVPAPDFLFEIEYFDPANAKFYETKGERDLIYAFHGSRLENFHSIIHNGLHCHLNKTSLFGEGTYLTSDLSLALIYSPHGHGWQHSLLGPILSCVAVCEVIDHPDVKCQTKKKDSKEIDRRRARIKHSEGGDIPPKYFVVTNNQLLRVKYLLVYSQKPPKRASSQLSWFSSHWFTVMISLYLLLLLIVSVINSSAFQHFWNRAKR
inactive: [1] -0.008 | crizotinib 0.076 | [2] -0.021 | [3] 0.079 | duvelisib 0.048 | gandotinib 0.081 | tozasertib -0.007 | [4] -0.081 | doramapimod 0.072 | bafetinib 0.096 | [5] -0.005 | nilotinib -0.034 | [6] -0.019 | dasatinib -0.009 | [7] 0.053 | [8] 0.011 | tipifarnib -0.092 | mubritinib 0.089

PDE6D (UniProt O43924)
Chain of UniProt O43924 (O43924 whole entry, looked up): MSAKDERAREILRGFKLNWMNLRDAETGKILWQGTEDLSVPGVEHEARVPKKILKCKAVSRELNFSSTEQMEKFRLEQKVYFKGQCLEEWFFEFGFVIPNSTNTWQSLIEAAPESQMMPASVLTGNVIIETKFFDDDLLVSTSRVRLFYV
inactive: [1] -0.165 | crizotinib 0.001 | [2] 0.079 | [3] -0.148 | duvelisib 0.109 | gandotinib -0.202 | tozasertib -0.076 | [4] -0.098 | doramapimod 0.084 | bafetinib 0.266 | [5] 0.169 | nilotinib 0.191 | [6] -0.238 | dasatinib 0.026 | [7] 0.011 | [8] 0.385 | mubritinib 0.565

PDIK1L (UniProt Q8N165)
inactive: [1] 0.009 | crizotinib -0.082 | [2] -0.003 | [3] 0.029 | duvelisib 0.086 | tozasertib -0.094 | [4] 0.017 | doramapimod 0.085 | ispinesib 0.039 | bafetinib 0.166 | nilotinib -0.026 | dasatinib -0.081 | [7] -0.037 | [8] 0.05 | [9] 0.13 | tipifarnib -0.152 | mubritinib 0.034
active: [6] 0.578

PATL1 (UniProt Q86TB9)
active: ispinesib -0.339
inactive: [1] -0.014 | crizotinib -0.201 | [2] -0.037 | [3] 0.122 | duvelisib -0.002 | gandotinib -0.139 | tozasertib -0.014 | [4] 0.039 | doramapimod 0.12 | bafetinib -0.007 | [5] 0.034 | dasatinib -0.032 | [8] 0.08 | [9] -0.013 | tipifarnib 0.039 | mubritinib -0.04

PRG4 (UniProt Q92954)
inactive: [1] 0.08 | crizotinib -0.19 | [2] -0.014 | [3] 0.023 | duvelisib -0.145 | gandotinib 0.098 | tozasertib 0.167 | [4] 0.004 | doramapimod -0.229 | ispinesib -0.114 | bafetinib -0.095 | [5] 0.104 | nilotinib -0.05 | [6] 0.065 | dasatinib 0 | [7] 0.258 | [8] 0.203 | [9] 0.068 | mubritinib -0.016

PPP2R5E (UniProt Q16537)
inactive: [1] -0.024 | crizotinib -0.15 | [2] 0.037 | [3] 0.105 | duvelisib 0.078 | gandotinib 0.167 | tozasertib -0.072 | [4] 0.015 | doramapimod -0.01 | ispinesib -0.024 | bafetinib -0.023 | [5] -0.058 | nilotinib -0.11 | [6] 0.057 | dasatinib -0.074 | [7] -0.059 | [8] -0.049 | [9] -0.037 | tipifarnib -0.159 | mubritinib 0.018
